{"source": "PubChem BioAssay AID686978", "about": "(National Center for Advancing Translational Sciences (NCATS), 2013)", "note": "About 64,000 (15%) of roughly 420,000 compounds were called active. Roughly 27% stayed inconclusive and do not appear here. Calls follow the shape of the dose curve; as a rule, active = well fitted inhibition curve with a large enough effect; inconclusive = small, poorly fitted or top-dose-only effect; inactive = flat fitted curve, though single readings scatter. A selection follows. Square brackets hold non-standard residues; d marks the D form. Peptide text beside a SMILES is read from it. ξ: configuration not given here. Ac5c = NC1(C(=O)O)CCCC1; ξS = NC(CO)C(=O)O", "data": [{"experiment": "qHTS for Inhibitors of human tyrosyl-DNA phosphodiesterase 1 (TDP1): qHTS in cells in absence of CPT; also: nearly all actives have a fitted effect of over 55% in size; also: potency is read from the fitted curve at half-maximal effect; as to activity change, negative = growth inhibition: % is scaled to controls: 0 for no effect and ±100 for the full control effect", "conditions": "DT40 Tdp1-/- hTDP1 cells, no CPT, ATP luminescence, 48 h; activity change, negative = growth inhibition: at 46.2 µM (top of the series)", "summary_of_the_method": "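Camptothecin absent (DMSO only). Human TDP1-complemented DT40 knockout cells, 400 cells/well, 37 °C for minimum 48 hr; ATP measured via CellTiter-Glo, 30 min dark incubation, luminescence.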", "values": [{"smiles": "Cc1nc(-c2ccc(Cl)cc2)sc1C1(C)CC(c2ccc(Br)cc2)=NO1", "note": "(centres undefined)", "activity change, negative = growth inhibition": "-21.1% (inactive)"}, {"smiles": "Cc1cc(C)n(-c2nnc(C)n2NC(=O)c2cccc(Cl)c2)n1", "activity change, negative = growth inhibition": "-4.6% (inactive)"}, {"smiles": "COC(=O)c1ccc(NC(=O)CSc2nncn2-c2cccnc2)cc1", "activity change, negative = growth inhibition": "-7.79% (inactive)"}, {"smiles": "COc1ccc(Br)cc1C(=O)Nc1cccc(C)c1C", "activity change, negative = growth inhibition": "-22.7% (inactive)"}, {"smiles": "COc1ccc2oc(=O)c(C(=O)O)cc2c1", "activity change, negative = growth inhibition": "-17.5% (inactive)"}, {"smiles": "c1ccc(C(c2ccccc2)N2CCN(Cc3nnnn3C3CCCCC3)CC2)cc1", "Potency": "20.6 µM (active)"}, {"smiles": "CCCn1c(=N)n(CC(=O)c2ccc(Cl)c(Cl)c2)c2ccccc21", "Potency": "11.6 µM (active)"}, {"smiles": "CCCCc1nn2c(=O)cc(COC(=O)c3cccc(NC(=O)COc4ccccc4)c3)nc2s1", "activity change, negative = growth inhibition": "-10.2% (inactive)"}, {"smiles": "CN(C(=O)c1cccc(NC(=O)Cc2ccc(NC(=O)C3CCCN(C(=O)C4CC4)C3)cc2)c1)C1CC1", "note": "(centres undefined)", "activity change, negative = growth inhibition": "0.0642% (inactive)"}, {"smiles": "COc1cc2ccccc2cc1C(=O)Nc1ccncc1", "activity change, negative = growth inhibition": "-29.2% (inactive)"}, {"smiles": "Nc1ccccc1N", "Potency": "7.7 µM (active)"}, {"smiles": "O=C(CCS(=O)(=O)c1cccc2nonc12)NCCc1ccccc1Cl", "activity change, negative = growth inhibition": "-17.1% (inactive)"}, {"smiles": "COc1ccc(NC(=O)C2Cc3c(-c4ccc(Cl)cc4)ccnc3O2)cc1", "note": "(centres undefined)", "Potency": "13 µM (active)"}, {"smiles": "CCCCn1c(N)c(N(CC(C)C)C(=O)c2ccc(Br)o2)c(=O)[nH]c1=O", "activity change, negative = growth inhibition": "-34.5% (inactive)"}, {"smiles": "Brc1ccc(-c2n(-c3ccccn3)c3ccccc3[n+]2-c2ccccn2)cc1", "Potency": "13 µM (active)"}, {"smiles": "CCOc1ccc(CCN2C(=O)c3cccnc3C2=O)cc1OCC", "activity change, negative = growth inhibition": "-19.1% (inactive)"}, {"smiles": "Cc1ccc(S(=O)(=O)N2CCN(C(=O)COC(=O)c3c(C)cc(C)cc3C)CC2)c(C)c1", "Potency": "10.3 µM (active)"}, {"smiles": "O=[N+]([O-])c1cccc(S(=O)(=O)N2CCCCCC2)c1", "activity change, negative = growth inhibition": "-29.9% (inactive)"}, {"smiles": "O=S(=O)(c1ccccc1)N1CN(Cc2ccc(F)cc2)c2nc3ccccc3nc21", "activity change, negative = growth inhibition": "-29.9% (inactive)"}, {"smiles": "COc1ccc(Br)cc1/C=N/n1c(C)nnc1C", "activity change, negative = growth inhibition": "5.28% (inactive)"}, {"smiles": "Cc1nn(C)cc1N1C(=O)c2cccc3c(N)ccc(c23)C1=O", "activity change, negative = growth inhibition": "-21.5% (inactive)"}, {"smiles": "CCc1ccccc1NC(=S)N(CCN1CCCCCC1)Cc1ccco1", "activity change, negative = growth inhibition": "-1.1% (inactive)"}, {"smiles": "COCCn1c(SCC(=O)Nc2nc(C)cs2)nnc1C(C)C", "activity change, negative = growth inhibition": "-9.21% (inactive)"}, {"smiles": "CCOC(=O)N1CCN(CC(=O)c2c(C)[nH]c3ccccc23)CC1", "Potency": "18.4 µM (active)"}, {"smiles": "O=C(CSc1nc(Nc2ccccc2)nc(N2CCOCC2)n1)Nc1cc(Cl)ccc1O", "Potency": "29.1 µM (active)"}, {"smiles": "Cc1ccc(Cl)cc1N(C)C(=O)C1CCCN(c2ncnc3onc(-c4ccc(F)cc4)c23)C1", "note": "(centres undefined)", "Potency": "4.11 µM (active)"}, {"smiles": "Cc1nnc(N(Cc2ccco2)C(=O)c2ccno2)s1", "activity change, negative = growth inhibition": "-13.2% (inactive)"}, {"smiles": "COc1ccc(-c2[nH]nc3c2C(c2ccncc2)C(C#N)=C(N)O3)cc1", "note": "(centres undefined)", "activity change, negative = growth inhibition": "-26.7% (inactive)"}, {"smiles": "CCOC(=O)CCCN1CC(O)=C(c2nc3ccccc3s2)C1=N", "activity change, negative = growth inhibition": "-22.8% (inactive)"}, {"smiles": "CC(=O)Nc1ccc(S(=O)(=O)NC(C)C(=O)OCCOc2ccc(F)cc2)cc1", "note": "(centres undefined)", "activity change, negative = growth inhibition": "-12% (inactive)"}, {"smiles": "O=C(CN1C(=O)CSC1=O)N1CCCC(Nc2ccc(F)cc2)C1", "note": "(centres undefined)", "activity change, negative = growth inhibition": "-4.21% (inactive)"}, {"smiles": "Cc1ccc(-c2ccc(CN3C(C(C)C)C(=O)N(Cc4cn(CCC5OCCO5)nn4)CCS3(=O)=O)cc2)cc1", "note": "(centres undefined)", "Potency": "7.31 µM (active)"}, {"smiles": "CN(C(=O)COC(=O)CNC(=O)C12CC3CC(CC(C3)C1)C2)c1ccccc1", "activity change, negative = growth inhibition": "-13.2% (inactive)"}, {"smiles": "Cc1cc(C)nc(-n2nc(C)cc2NC(=O)c2ccc(F)cc2F)n1", "Potency": "6.51 µM (active)"}, {"smiles": "Cc1cc(=O)oc2c(C)c(OCC(=O)NCCc3ccc(S(N)(=O)=O)cc3)ccc12", "activity change, negative = growth inhibition": "2.29% (inactive)"}, {"smiles": "COC(=O)Cc1[nH]n(-c2nc3ccccc3s2)c(=O)c1C(C)=Nc1ccc(OC)cc1", "Potency": "3.26 µM (active)"}, {"smiles": "COc1ccc(C(=O)Nc2c(N)nc(SCC(=O)N3CCC(C)CC3)[nH]c2=O)cc1OC", "activity change, negative = growth inhibition": "2.88% (inactive)"}, {"smiles": "CCCCNC(=O)Nc1c(C)cc(SC#N)cc1C", "Potency": "8.2 µM (active)"}, {"smiles": "CSc1n[nH]c(-c2ccco2)n1", "activity change, negative = growth inhibition": "-7.2% (inactive)"}, {"smiles": "CN1CCN(C2(CNC(=O)COc3ccc(C(C)(C)C)cc3)CCCCC2)CC1", "Potency": "18.4 µM (active)"}, {"smiles": "CC(=O)Nc1ccc(OCCC[n+]2cccc(C(=O)[O-])c2)cc1", "activity change, negative = growth inhibition": "-4.3% (inactive)"}, {"smiles": "NCCCCCC(=O)N/N=C/c1ccc2nccnc2c1", "activity change, negative = growth inhibition": "-22.9% (inactive)"}, {"smiles": "O=C(NCc1ccc(F)cc1)c1cc(C2CCCCN2C(=O)c2ccccn2)on1", "note": "(centres undefined)", "Potency": "20.6 µM (active)"}, {"smiles": "COc1cc(NC(=S)NCc2ccc(S(N)(=O)=O)cc2)cc(OC)c1", "activity change, negative = growth inhibition": "-21.2% (inactive)"}, {"smiles": "NC(=O)[C@H]1CC2(CC(c3cccc(NC(=O)[C@H]4CCC(=O)N4)c3)=NO2)CN1C(=O)c1ccccc1C(=O)c1ccccc1", "note": "(some centres undefined)", "activity change, negative = growth inhibition": "7.54% (inactive)"}, {"smiles": "O=C(COc1ccc(Cl)cc1[N+](=O)[O-])N1CCCCC1", "activity change, negative = growth inhibition": "-16.3% (inactive)"}, {"smiles": "O=C(O)c1cccnc1Sc1ncnc2sc3c(c12)CCC3", "activity change, negative = growth inhibition": "-0.732% (inactive)"}, {"smiles": "COc1ccc(C(=O)Nc2nncs2)c(OC)c1", "activity change, negative = growth inhibition": "-3.64% (inactive)"}, {"smiles": "C/C(Cc1ccccc1)=N\\NC(=O)CNC(=O)c1ccc2c(c1)OCCO2", "activity change, negative = growth inhibition": "-18% (inactive)"}, {"smiles": "COCCNC(=O)c1snc2ccc(Cl)cc12", "activity change, negative = growth inhibition": "-21.8% (inactive)"}, {"smiles": "COc1ccc(N(CC(=O)N/N=C/c2cccc3c2OCCO3)S(=O)(=O)c2ccc(NC(C)=O)cc2)cc1", "activity change, negative = growth inhibition": "-22.6% (inactive)"}, {"smiles": "O=C(CC[C@H]1O[C@@H](n2ccc(=O)[nH]c2=O)[C@H](O)[C@@H]1O)N[C@H](Cc1ccccc1)C(=O)NCCCN1CCCC1=O", "activity change, negative = growth inhibition": "7.45% (inactive)"}, {"smiles": "Cc1cccc2cc(C#N)c(N3CCCC3)nc12", "Potency": "inactive"}, {"smiles": "COc1ccc2[nH]c3c(c2c1)CCN1C(=O)C(CC(=O)NCc2cccc(C(F)(F)F)c2)C[C@H](C(=O)N2CCOCC2)[C@@]31C", "note": "(some centres undefined)", "activity change, negative = growth inhibition": "-25.2% (inactive)"}, {"smiles": "CCCN1C(=O)C(Cc2nc3ccccc3c(=O)n2-c2ccccc2)c2cc(C)ccc21", "note": "(centres undefined)", "activity change, negative = growth inhibition": "-12.9% (inactive)"}, {"smiles": "CC(=O)NCCc1nc2cc(NC(=O)c3ccccc3)ccc2n1C", "activity change, negative = growth inhibition": "11% (inactive)"}, {"smiles": "O=S(=O)(Nc1ccc2cn[nH]c2c1)c1ccccc1", "activity change, negative = growth inhibition": "-22.4% (inactive)"}, {"smiles": "CC(=O)OC[C@@H]1CN(Cc2ccccc2)C[C@H](n2cnc3c(NCc4ccco4)ncnc32)O1", "activity change, negative = growth inhibition": "-11.8% (inactive)"}, {"smiles": "Cc1ccc2c(c1)C1C[N+](C)(CC(=O)c3ccccc3)CCC1N2C(=O)c1ccccc1Cl", "note": "(centres undefined)", "activity change, negative = growth inhibition": "8.16% (inactive)"}, {"smiles": "COc1cccc(CNC(=O)c2cc(=O)[nH]c3ccc(S(=O)(=O)N4CCCCC4)cc23)c1", "activity change, negative = growth inhibition": "-11.7% (inactive)"}, {"smiles": "COc1cc(OC)cc(C(=O)NCC(=O)OCC(=O)NC(C)CCc2ccccc2)c1", "note": "(centres undefined)", "activity change, negative = growth inhibition": "6.49% (inactive)"}, {"smiles": "Cc1ccc(-c2nn(-c3ccccc3)cc2CN(Cc2ccccc2)C(=O)CCC(=O)O)o1", "activity change, negative = growth inhibition": "-5.97% (inactive)"}, {"smiles": "CO[C@H]1[C@@H]2C=CO[C@@H](O[C@H]3O[C@@H](CO)[C@H](O)[C@@H](O)[C@@H]3O)[C@@H]2[C@@]2(CO)O[C@@H]12", "activity change, negative = growth inhibition": "-8.69% (inactive)"}, {"smiles": "COc1ccc(CCNC(=O)CSc2nnc(-c3cccc(F)c3)o2)cc1OC", "activity change, negative = growth inhibition": "-4.14% (inactive)"}, {"smiles": "Cc1ccc(S(=O)(=O)N2CCC(C(=O)NCC3CCCO3)CC2)cc1", "note": "(centres undefined)", "activity change, negative = growth inhibition": "0.855% (inactive)"}, {"smiles": "O=C(c1cccs1)N(Cc1cc2ccccc2[nH]c1=O)CC1CCCO1", "note": "(centres undefined)", "activity change, negative = growth inhibition": "2.95% (inactive)"}, {"smiles": "CCOC(=O)C(CO)NC(=O)C1(NC(C)=O)CCCC1", "note": "(centres undefined) (Ac-[Ac5c]-[ξS]-OEt)", "activity change, negative = growth inhibition": "18.1% (inactive)"}, {"smiles": "C/C(=N\\NC(=S)NC(C)C)c1ccc(C(C)(C)C)cc1", "Potency": "20.6 µM (active)"}, {"smiles": "COc1ccccc1N1CCN(C(=O)Cn2nnc(-c3cccs3)n2)CC1", "activity change, negative = growth inhibition": "-19.7% (inactive)"}, {"smiles": "COc1ccccc1CC(=O)Nc1ccc([N+](=O)[O-])cc1OC", "activity change, negative = growth inhibition": "-0.609% (inactive)"}, {"smiles": "O=C1NC(CC(=O)N2CCC(n3c(C4CCC4)nc4cccnc43)CC2)c2ccccc21", "note": "(centres undefined)", "activity change, negative = growth inhibition": "-1.68% (inactive)"}, {"smiles": "Cc1cc(N2C(=O)C(=O)/C(=C(/O)c3ccc(Cl)cc3)C2c2cccc(Br)c2)no1", "note": "(centres undefined)", "activity change, negative = growth inhibition": "-5.42% (inactive)"}, {"smiles": "CCOc1ccc(S(=O)(=O)N2CCC(C(=O)NCc3ccccn3)CC2)cc1Cl", "activity change, negative = growth inhibition": "-12.9% (inactive)"}, {"smiles": "COC(=O)c1scc(-c2ccc(C)cc2)c1S(=O)(=O)Nc1cc(Cl)c(OC)cc1OC", "Potency": "11.6 µM (active)"}]}]}
